High-throughput results from PubChem BioAssay.
Most compounds without a hit are left out; they make up all but 0.24% or so of the library.
NPYLR7 ag: agonists of mosquito NPYLR7 receptor, primary screen, cell-based, Aedes aegypti, calcium fluorescence, mosquito biting behavior | Aedes aegypti neuropeptide Y-like receptor 7 (NPYLR7) | HEK293T NPYLR7/Galpha15, GCaMP6s calcium fluorescence | activation, % at 10 µM | 0.15% of 270,000 active | AID 1259423, 2018; in the data active means activation above about 40%;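 further: 0% = vehicle and 100% = reference agonist at the receptor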
mcGAS inh: cyclic GMP-AMP synthase inhibitors, mouse, primary biochemical chemiluminescence | 0.15% of 160,000 active | recombinant cGAS, Kinase-Glo ATP depletion luminescence | inhibition, % at 12.5 µM | Q8C6L5;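 further: 0% = negative control wells and 100% = reference inhibitor with no enzyme activity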
Target sequence (Q8C6L5 whole entry, looked up): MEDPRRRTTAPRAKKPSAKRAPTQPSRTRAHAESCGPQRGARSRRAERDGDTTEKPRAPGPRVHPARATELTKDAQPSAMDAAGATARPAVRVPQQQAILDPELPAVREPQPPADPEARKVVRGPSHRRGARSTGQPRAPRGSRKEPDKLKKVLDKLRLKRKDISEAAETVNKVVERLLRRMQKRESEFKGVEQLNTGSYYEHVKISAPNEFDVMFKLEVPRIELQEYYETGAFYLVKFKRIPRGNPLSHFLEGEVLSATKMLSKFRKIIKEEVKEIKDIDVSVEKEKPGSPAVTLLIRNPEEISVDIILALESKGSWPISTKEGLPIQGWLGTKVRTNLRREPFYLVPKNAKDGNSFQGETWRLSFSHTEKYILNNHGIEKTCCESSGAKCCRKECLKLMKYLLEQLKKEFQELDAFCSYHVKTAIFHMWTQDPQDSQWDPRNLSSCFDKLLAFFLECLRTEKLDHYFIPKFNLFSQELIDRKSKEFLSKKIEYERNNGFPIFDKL
hcGAS lum: Primary biochemical luminescence assay for human cyclic GMP-AMP synthase inhibitors; recombinant h-cGAS, ATP depletion, Kinase-Glo luminescence; inhibition, % at 12.5 µM; 0.081% of 290,000 active;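 further: 0% = vehicle reaction and 100% = reaction without DNA for no activity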
* marks the source's active call; other numbers are inactive results; . = no result given; + = active, no number; ! = not active in a repeat. Unless noted, no stated cut-off is given here; in the data, active means inhibition above about 40%; inactive means the rest.

SMILES	NPYLR7 ag	mcGAS inh	hcGAS lum
O=C(CSc1nc(=O)n(CCCO)c2c1CCC2)Nc1cccc(F)c1	-10	-5	-6
C=CCOC(=O)C1=C(C)N(C)C(=O)NC1c1ccc(Cl)c(Cl)c1 (configuration not stated)	0	-4	-7
CC(=O)c1c(C)[nH]c(C(=O)Nc2nc(C)cs2)c1C	6	.	-5
CCOc1ccccc1NC(=O)N1CC(=O)N2CCc3c(F)cccc3C2C1 (configuration not stated)	10	-3	0
COc1ccc(-c2nnc(C[C@@H]3C[C@@H](C(C)C)[C@H](CNc4ccccn4)C=C3C)o2)cc1	-10	-4	-4
Cc1ccc(-c2csc(NC(=O)C3CCS(=O)(=O)C3)n2)cc1C (configuration not stated)	8	-5	1
CC(C)(C)OCCN1CCCC1c1nc(Cc2ccc(F)cc2)no1 (configuration not stated)	3	.	-5
Cn1nnnc1SCc1cc2c(cc1Br)OCO2	0	-2	66*
CCc1cc(=O)[nH]c2n[nH]c(=S)n12	-3	.	3
O=S1(=O)CCN(c2cccc(NS(=O)(=O)c3cccc(F)c3F)c2)CC1	9	.	-8
O=C(CN1CCN(c2ccccc2F)C1=O)Nc1ccc(F)c(C(F)(F)F)c1	0	.	-9
O=c1c(O)cc([C@H]2Oc3cc(O)cc(O)c3C[C@H]2O)cc2c([C@H]3Oc4cc(O)cc(O)c4C[C@H]3O)cc(O)c(O)c12	-8	.	27
c1nnnn1CC1CCOCO1 (configuration not stated)	14	.	-6
CC[n+]1c(C)cc(Cl)c2ccccc21	1	-5	-7
O=c1cc(-c2ccccc2)oc2c(O)c(O)ccc12	-1	.	72*
O=c1[nH]c(CCl)nc2c1cnn2Cc1ccccc1	12	54*	-9
O=C(Nc1nnc(SCC2CC2)s1)C1CCCC1	-5	-4	-4
O=C(c1cccs1)c1cccs1	-1	.	-9
CC1C(=O)N(c2ccc(F)cc2F)CCN1C(=O)c1cccc(Br)c1 (configuration not stated)	-2	-5	-3
COc1ccc(NC(=O)NCCNc2cc(-n3cccn3)nc(C)n2)c(C)c1	-7	-7	-8
S=c1[nH]nc(-c2cccnc2)n1N=Cc1ccc(Br)cc1	3	-6	-5
Nc1c2ccccc2nc2ccccc12	2	.	72*
Cn1ncc2c(N3CCCCC3)nc(N(CCO)Cc3ccccc3)nc21	1	-8	-6
COC(=O)Cc1ccc(C(=O)CCl)s1	13	56*	-4
CC(=O)O[C@@H]1CC[C@@]2(C)C(CC[C@]3(C)C2CC=C2C4CC(C)(C)CC[C@]4(C(=O)O)CC[C@]23C)C1(C)C (some centres not stated)	.	-4	-5
SMILES	NPYLR7 ag	mcGAS inh	hcGAS lum
Nc1cccc(NC(=O)c2cccc(S(=O)(=O)Nc3cccc(N)c3)c2)c1	12	-4	-3
O=C1c2ccccc2-c2nc3ccccc3nc21	2	.	-1
CCc1cccc2c(C(CC(=O)NCCCN3CCOCC3)c3cccc(C(F)(F)F)c3)c[nH]c12 (configuration not stated)	.	-10	-12
COc1ccc(C(=O)Nc2ccc(Cl)c(-c3nc4cc(Cl)ccc4o3)c2)cc1[N+](=O)[O-]	4	-6	-3
CCN1CC=C2C(C#N)C(=N)C(C#N)(C#N)C(c3cccs3)C2C1 (configuration not stated)	50*	-2	0
CCOc1ccc2nc3cc(N)ccc3c(N)c2c1	72*	.	99*
Cc1cccc(N2CCN(Cc3cn[nH]c3-c3ccc(F)cc3F)CC2)n1	26	-3	-6
Clc1cc(Oc2ccccc2Cl)ncn1	9	.	-3
COc1cccc2c1C(=O)c1c(O)c3c(c(O)c1C2=O)C[C@@](O)(C(C)=O)C[C@@H]3OC1CC(N)C(O)C(C)O1 (some centres not stated)	-3	.	61*
Cc1ccc(N=Cc2nc(-c3ccccc3Br)oc2O)cc1	-3	.	-5
CCC(C)n1cc(/C=C2/C(=O)NC(=O)N(c3ccc4c(c3)OCO4)C2=O)c2ccccc21 (configuration not stated)	52*	.	0
Nc1ccc(/C=C/c2nc3ccccc3o2)cc1	2	-2	-1
N#CCCNN=Cc1cc(I)c(O)c(I)c1	-1	99*	55*
COc1ccc2nc3cc(Cl)ccc3c(Nc3cc(CN4CCCC4)c(O)c(CN4CCCC4)c3)c2n1	3	.	45*
O=C(NNC(=O)c1cccs1)c1cccc([N+](=O)[O-])c1	-1	-3	-2
O=C(/C=C/c1ccccc1)c1ccc(O)cc1O	17	85*	6
N#Cc1ccc(CN2Cc3ccccc3CC2C(N)=O)c(F)c1 (configuration not stated)	14	.	-17
O=C(O[C@@H]1Cc2c(O)cc(O)cc2O[C@@H]1c1cc(O)c(O)c(O)c1-c1c([C@H]2Oc3cc(O)cc(O)c3C[C@H]2O)cc(O)c(O)c1O)c1cc(O)c(O)c(O)c1	-6	37	54*
Cc1ccc(C(=O)N2CCC(CCN3CCCC3)CC2)n1C(F)F	.	-5	-16
CCOC(=O)Cc1cc(=O)n2[nH]cc(-c3cccc(Br)c3)c2n1	-6	.	63*
Cc1ccc(N2NC(=O)/C(=C/c3cccc(OC(=O)c4cccs4)c3)C2=O)cc1Cl	0	53*	0
CCN1CCc2c(sc(NC(=O)CN3C(=O)CCC3=O)c2-c2nc3ccccc3s2)C1	24	44*	45*
COC(=O)c1sc(N)c(C(=O)OC)c1Cn1cc(C(F)(F)F)cc(Cl)c1=O	-5	-2	54*
CCCOc1ccc(C=O)c(O)c1	1	.	2
COc1ccc(C(=O)N=c2sccn2Cc2cccc(C(=O)NC3CC3)c2)cc1OC	3	.	-16
SMILES	NPYLR7 ag	mcGAS inh	hcGAS lum
COc1ccc(-c2coc3cc(O)ccc3c2=O)c(O)c1O	.	68*	51*
CC(C)N1C(=O)C(=Cc2ccc(O)cc2)SC1=S	5	-8	-8
NC(=S)NN=C(C(=O)c1ccccn1)c1ccccn1	-3	.	-7
CCN(CC)Cc1c(O)cc(C)c2c1O/C(=C\c1cc3ccccc3o1)C2=O	70*	-2	-2
CCC(=O)N1CCC1(C)C(=O)Nc1cccc(F)c1 (configuration not stated)	5	-7	-15
O=C1C(Cl)=C(N2CCOCC2)C(=O)N1c1ccc(Cl)c(Cl)c1	22	50*	-2
Cc1ccccc1CCNS(=O)(=O)c1cccs1	7	.	-6
Cc1noc(C)c1CCC(=O)N1CCC2(CCCN(CCCc3ccccc3)C2)C1 (configuration not stated)	13	-11	-6
CCN1CCN(C2=CC3=CC(=C(C#N)C#N)CCC3CC2)CC1 (configuration not stated)	+	-3	-9
COCC(=O)N1CCc2[nH]c3c(Cl)cc(Cl)cc3c2C1	1	96*	48*
